Shown are actives, neighbours in structure and some others; about 1.8% of the full set was active somewhere.
Neddylation inh: inhibitors of cullin neddylation, primary screen, biochemical, TR-FRET, uHTS, NAE and Ubc12; calls only at 25 µM; hit rate 0.58% among 360,000; NEDD8-conjugating enzyme Ubc12 (Homo sapiens) + NEDD8-activating enzyme E1 regulatory …; in the data active = inhibition above about 36%
Target sequence (P61081 whole entry, looked up): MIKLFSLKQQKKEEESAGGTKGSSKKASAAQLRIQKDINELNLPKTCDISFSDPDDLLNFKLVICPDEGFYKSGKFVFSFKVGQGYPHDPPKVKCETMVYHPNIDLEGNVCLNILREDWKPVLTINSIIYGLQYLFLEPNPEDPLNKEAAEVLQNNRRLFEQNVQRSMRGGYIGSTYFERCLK
Target sequence (Q13564 whole entry, looked up): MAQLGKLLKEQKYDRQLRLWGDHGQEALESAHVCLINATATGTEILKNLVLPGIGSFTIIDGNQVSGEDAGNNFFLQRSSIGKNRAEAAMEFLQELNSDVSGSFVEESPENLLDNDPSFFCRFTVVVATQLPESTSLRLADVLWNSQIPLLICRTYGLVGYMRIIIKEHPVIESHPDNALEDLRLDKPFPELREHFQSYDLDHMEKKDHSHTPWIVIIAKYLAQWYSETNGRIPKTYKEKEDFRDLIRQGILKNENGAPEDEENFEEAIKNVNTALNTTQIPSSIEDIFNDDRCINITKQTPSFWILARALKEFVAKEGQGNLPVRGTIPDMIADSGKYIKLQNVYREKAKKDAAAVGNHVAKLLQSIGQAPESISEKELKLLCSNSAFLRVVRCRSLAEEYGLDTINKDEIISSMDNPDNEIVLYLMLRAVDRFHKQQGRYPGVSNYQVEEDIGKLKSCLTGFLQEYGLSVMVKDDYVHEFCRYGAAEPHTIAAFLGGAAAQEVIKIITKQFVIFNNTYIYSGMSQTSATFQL
UHRF1 MBD2 ctr: UHRF1 methylated DNA binding inhibitors, primary screen, counter-screen for MBD2 inhibitor project, biochemical, TR-FRET, human UHRF1, single concentration; E3 ubiquitin-protein ligase UHRF1 (Homo sapiens), Q96T88; UHRF1 binding to methylated oligo; inhibition, % at 4.4 µM; hit rate 0.75% among 370,000; in the data active = inhibition above about 21%;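 note: UHRF1 SRA domain binding a hemimethylated CpG hairpin DNA probe; 0% = median of test compound wells and 100% = reference inhibitor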
MBD2 inh: inhibitors of MBD2 binding to methylated DNA, primary screen, biochemical, TR-FRET, DNA-binding domain, human; inhibition, % at 4.4 µM; hit rate 0.31% among 370,000; MBD2 binding to methylated oligonucleotide; Methyl-CpG-binding domain protein 2 (Homo sapiens), Q9UBB5; in the data active = inhibition above about 13%
UBC13 inh: UBC13 polyubiquitin chain formation inhibitors, primary screen, biochemical, TR-FRET, uHTS; Ubiquitin-conjugating enzyme E2 N (Homo sapiens), P61088; inhibition, % at 20 µM; hit rate 0.47% among 330,000; AID 485273, 2010; in the data active = inhibition above about 45%, passing the limit was not always enough
Casp3 UBC13 ctr: CASP3 inhibitor validation, counterassay for project on UBE2N polyubiquitination blockers, biochemical, one dose; inhibition, % at 20 µM; AID 488856, 2010; Recombinant caspase-3, Caspase-Glo 3/7 luminescence, 60 min; hit rate 4% among 1,400; shares compounds with UBC13 inh;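 active = mean inhibition across replicates above about 26%, limit read from the data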;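 note: plate controls were DMSO with caspase-3 for no effect and DMSO wells lacking enzyme for full effect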
UBC13 conf: UBC13 polyubiquitination inhibitors, single-point retest, confirmation, biochemical, TR-FRET, single concentration | shares compounds with UBC13 inh | hit rate 68% among 1,400 | inhibition, % at 10 µM | AID 488859, 2010; in the data active = inhibition above about 45%
Starred values were filed as active, the others as inactive; i = inactive; nt = not tested or not shown.

SMILES	Neddylation inh	UHRF1 MBD2 ctr	MBD2 inh	UBC13 inh	Casp3 UBC13 ctr	UBC13 conf
Cc1cccc(/C(N)=N/OC(=O)Cc2cccc3ccccc23)c1	i	0	1	8	nt	nt
CCOC(=O)CNS(=O)(=O)c1ccc(S(=O)(=O)N2CCCC2)cc1	i	4	2	1	nt	nt
COc1ccc(-c2cc(C(=O)NCCCN3CCCC3=O)c3ccccc3n2)cc1	nt	0	-4	47*	-1	54*
Cc1ccsc1CNc1ncnc2ccc(-c3c(C)noc3C)cc12	i	9	1	46*	1	44
O=C(COC(=O)CNC(=O)c1ccccc1)Nc1ccc(Cl)cc1C(F)(F)F	i	-1	5	-4	nt	nt
COCCNc1ncnc2c1ncn2[C@H]1CN(Cc2cccs2)C[C@@H](CO)O1	i	0	8	nt	nt	nt
COC(=O)c1ccc(-n2nc(C(F)(F)F)c3c2-c2ccoc2CC3)cc1	i	-1	-5	-15	nt	nt
FC(F)(F)c1cc(CCN2CCNC[C@@H]2CC2CCCCC2)cc(C(F)(F)F)c1	i	10	-1	87*	-1	97*
C[C@@H](CN1CCC[C@H]1CN1C(N)=NC[C@@H]1Cc1ccccc1)N1C[C@@H](Cc2ccccc2)N(CCc2ccc(Cl)c(Cl)c2)C1=N	i	nt	nt	63*	-5	70*
CN(C(=O)c1cccc(S(=O)(=O)N2CCCCC2)c1)C1CCS(=O)(=O)C1 (centres undefined)	i	5	2	-2	nt	nt
COc1ccc(NC(=O)Cn2nnc(C(=O)Nc3ccc(F)c(Cl)c3)c2N)cc1OC	i	2	0	-7	nt	nt
C[C@H](CO)N1C[C@H](C)[C@@H](CN(C)S(=O)(=O)c2ccccc2)Oc2c(NC(=O)Nc3ccc(C(F)(F)F)cc3)cccc2C1=O	i	-4	-4	52*	-2	37
CN1CCN(C2CCN(Cc3ccc(O)c4ncccc34)CC2)CC1	i	-2	3	60*	-1	70*
CNC(=O)c1ccccc1NC(=O)c1cccc(S(=O)(=O)N2CCC(C)CC2)c1	i	0	-2	50*	2	58*
Cc1ccc(C)c(NC(=O)CN2C(=O)NC(CCc3ccccc3)C2=O)c1 (centres undefined)	i	0	5	7	nt	nt
Cc1nc2ccccc2n1C1CCN(CC(=O)Nc2ccccc2Br)CC1	i	-3	-6	58*	-4	74*
COc1cc(NC(=O)C2CCCCC2)c(OC)cc1NC(=O)c1ccccc1	i	-4	-6	-2	nt	nt
CNC(=O)c1ccsc1NC(=O)C1CCCN1S(=O)(=O)c1cccs1 (centres undefined)	i	1	-2	46*	8	79*
CCOC(=O)c1c(C)n(-c2ccc(C)cc2)c2ccc(OCC(O)CNCC3CCCO3)cc12 (centres undefined)	i	nt	nt	56*	0	77*
NC(N)=N/N=C/c1ccc(OCc2ccccc2)cc1	i	0	1	50*	16	53*
COC(=O)c1ccc2nc(-c3ccc(Cl)cc3)c(Cc3ccccc3OC)n2c1	i	20	9	nt	nt	nt
COc1cc(/C=N/NC(=O)c2sc(N)c(C#N)c2C)ccc1O	i	-3	-1	51*	-2	56*
CCOc1ccc(-c2ccc(SCC(=O)NCC3CCCO3)nn2)cc1 (centres undefined)	i	-1	-3	2	nt	nt
CNC(=O)c1ccsc1NC(=O)c1ccccc1	i	0	3	14	nt	nt
Cc1cccn2c(NC(=O)c3ccccc3F)c(-c3ccccc3)nc12	i	2	2	-1	nt	nt
NC(=O)c1c(NC(=O)C(=O)NCCCN2CCOCC2)sc2c1CCCC2	i	-6	-4	52*	0	73*

Compound activity from PubChem.
